Several values for one entry are separate records, joined by “and”; a condition that tells them apart may be missing. Identical values can stand only once. Results filed as inconclusive are left out. The source holds several records for some structures; these can differ, active in one and inactive in another. Activity calls are given as the source filed them. Unless noted, calls come from the whole dose curve; as a rule, active = well fitted curve in the direction sought with a large enough effect; inconclusive = small, poorly fitted or top-dose-only effect, or another doubt; inactive = no such curve, though single readings can be large; an effect the other way counts as inactive or inconclusive.

In assay [1] the target is Voltage-gated inwardly rectifying potassium channel KCNH2 (Homo sapiens) (UniProt Q12809). Nature of the assay: qHTS Assay for Small Molecule Inhibitors of the Human hERG Channel Activity (AID 588834).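 Note: lower thallium flux fluorescence means stronger hERG block; nearly all actives have a fitted effect of over 50% in size.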 Note: potency is the fitted concentration of half-maximal effect. An outline of the steps:
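Cells were infected with hERG-BacMam virus for 4 hrs at room temperature, grown overnight, then seeded at 2000/well. After dye loading and roughly 10 min compound treatment, thallium influx was triggered and fluorescence recorded.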
For orientation: Quantitative high-throughput screening tests each substance at several concentrations.

Assay [2] addresses Peroxisome proliferator-activated receptor delta (Homo sapiens) (UniProt Q03181). Kind of assay: qHTS assay for small molecule antagonists of peroxisome proliferator-activated receptor delta signaling (AID 588535; active = well fitted inhibition curve with a large enough effect in the signal ratio, with a control signal flat, not every such curve was filed as active; the % refers to the signal ratio). Put shortly:
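Compounds tested in titration on PPAR-delta-UAS-bla HEK293T cells grown in charcoal/dextran-stripped serum (2%); beta-lactamase activity read via CCF4 emission at 460 and 530 nm.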

The target in assay [3] is Peroxisome proliferator-activated receptor gamma (Homo sapiens) (UniProt P37231). Nature of the assay: qHTS assay for small molecule agonists of peroxisome proliferator-activated receptor gamma signaling (AID 588536; active = well fitted curve in the direction sought with a large enough effect in the signal ratio, with a control signal flat, not every such curve was filed as active; the % refers to the signal ratio;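 note: 0% = DMSO basal wells and 100% = rosiglitazone at 2 µM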). An outline of the steps:
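Compound treatment: 16 h, 37 C, HEK293 GeneBLAzer cells. Detection: CCF4, 2 h RT. Values: Hill-fit EC50, efficacy as % of 2 uM rosiglitazone.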

The target is the same in assay [4]. Kind of assay: qHTS assay for small molecule antagonists of peroxisome proliferator-activated receptor gamma signaling (AID 588537; active = well fitted inhibition curve with a large enough effect in the signal ratio, with a control signal flat, not every such curve was filed as active; the % refers to the signal ratio;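 note: reporter cells co-stimulated with 50 nM rosiglitazone agonist during compound treatment; % of control where 0% means no effect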). An outline of the steps:
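HEK293 cells, PPAR-gamma-UAS-bla, 3000/well. Pre-incubation 6-6.5 h, 37 C. Compound titration with rosiglitazone 50 nM final, 16 h. CCF4 dye, 2 h RT, dual-emission fluorescence.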

Assay [5] in a line: qHTS assay for small molecule agonists of retinoid X receptor alpha signaling (AID 588544; calls by dose curve). To be noted: HEK293T RXRa-UAS-bla, beta-lactamase reporter, 18 h; 530 nm emission.
The target of assay [6] is Retinoic acid receptor RXR-alpha (Homo sapiens) (UniProt P19793). Described as above.
Assay [7] deals with Thyroid hormone receptor beta (Homo sapiens) (UniProt P10828). Nature of the assay: qHTS assay for small molecule agonists of thyroid hormone receptor beta signaling (AID 588545; calls by dose curve). Put shortly:
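Agonist-mode beta-lactamase reporter assay, HEK 293 cells, 2% charcoal/dextran FBS; cells plated 4 hrs, compound 18 hrs at 37 C, CCF4 2 hrs RT. Normalized to 10 nM T3 (100%) and DMSO (0%); Hill fit gives EC50, efficacy.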

Assay [8] in a line: qHTS assay for small molecule antagonists of retinoid X receptor alpha signaling (AID 588546; active = well fitted inhibition curve with a large enough effect in the signal ratio, with a control signal flat, not every such curve was filed as active; the % refers to the signal ratio;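 note: cells stimulated with 9-cis-retinoic acid as agonist; % is set by controls: 0 for no effect and ±100 for the full control effect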). The settings on record: HEK293T RXRa-UAS-bla, beta-lactamase ratio, antagonist mode; measured here: W530 green channel, cytotoxicity proxy. An outline of the steps: (§1)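 Beta-lactamase reporter inhibition, read as CCF4 fluorescence ratio (ex 405, em 460/530 nm) after 2 h at RT. HEK293T UAS-bla cells, 2500/well, were stimulated with 9-cis-RA at 500 or 100 nM final alongside test compound for 18 h at 37 C.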

Assay [9] deals with Retinoic acid receptor RXR-alpha (Homo sapiens) (UniProt P19793). Described as above. The settings on record: HEK293T RXRa-UAS-bla, beta-lactamase ratio, antagonist mode. An outline of the steps:
as §1

The target of assay [10] is Thyroid hormone receptor beta (Homo sapiens) (UniProt P10828). Kind of assay: qHTS assay for small molecule antagonists of thyroid hormone receptor beta signaling (AID 588547; active = well fitted inhibition curve with a large enough effect in the signal ratio, with a control signal flat, not every such curve was filed as active; the % refers to the signal ratio;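 note: cells stimulated with 0.4 nM T3 agonist during compound exposure; series mostly up to about 77 µM; % is set by controls: 0 for no effect and ±100 for the full control effect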). To be noted: TR-UAS-bla HEK293, beta-lactamase ratio, antagonist mode, 18 h. An outline of the steps:
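TR-UAS-bla GripTite HEK293 cells in 2% charcoal/dextran FBS medium were preincubated 4 h at 37 C, given compound (0.59 nM to 92 uM) plus 0.4 nM T3 (final) for 18 h, then CCF4 for 2 h at RT; Hill fit gave IC50.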

The target in assay [11] is Luciferin 4-monooxygenase (Photinus pyralis) (UniProt P08659). Nature of the assay: Biochemical firefly luciferase enzyme assay for NPC (AID 624030).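 Note: purified P. pyralis luciferase at 10 nM with luciferin and ATP substrate; series mostly up to about 59 µM; 0% = DMSO and -100% = full luciferase inhibition by PTC124 control; nearly all actives have a fitted effect of over 70% in size.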 An outline of the steps: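 Counter-screen for direct inhibition of the luciferase enzyme by approved-drug library compounds, run at 10 nM enzyme in 50 mM Tris acetate (final). Luminescence was read within 5 min of enzyme-buffer addition and normalized to PTC124 versus DMSO (0%).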

A short description of assay [12]: S16 Schwann cell viability assay (CellTiter-Glo assay) (AID 624031).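 Note: native untransfected S16 rat Schwann cells; cellular ATP luminescence as a viability measure; series mostly up to about 58 µM; plate controls were DMSO-treated cells for no effect and cell-free wells for full effect; nearly all actives have a fitted effect of over 70% in size.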 An outline of the steps:
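Following overnight culture in 10% FBS DMEM, parental S16 rat Schwann cells are dosed for 24 h at 37 °C. Viability is read as CellTiter-Glo luminescence and expressed as % activity relative to DMSO (0%) and no-cell wells.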
For orientation: Cellular ATP, detected with luciferase, serves as a proxy for viable cell number.

A short description of assay [13]: S16 Schwann cell PMP22 intronic element firefly luciferase assay (AID 624032).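 Note: series mostly up to about 58 µM; plate controls were DMSO for no effect and PTC124 positive control mean for full effect; nearly all actives have a fitted effect of over 30% in size.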 An outline of the steps: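 Rat S16 Schwann cells stably carrying a PMP22 intronic element-driven Fluc reporter were seeded overnight, then exposed to compounds for 24 h at 37 °C. Luminescence was normalized to PTC124 (positive control) and DMSO (0% activity).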
The target of assay [14] is Vitamin D3 receptor (Homo sapiens) (UniProt P11473). Nature of the assay: qHTS assay for small molecule agonists of vitamin D receptor signaling (AID 588543; calls by dose curve;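 note: 0% = DMSO basal and 100% = reference agonist control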). An outline of the steps:
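qHTS in agonist mode: compound titrations stimulate a VDR-driven β-lactamase reporter in HEK293T cells over 16 h at 37 °C. Response normalized to 50 nM 1α,25-dihydroxyvitamin D3 = 100%, DMSO = 0%; Hill fitting gives EC50 and maximal response.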

The nature of assay [15]: S16 Schwann cell PMP22 intronic element beta-lactamase assay (AID 624044; calls by dose curve;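 note: 0% = DMSO and -100% = potassium clavulanate positive control; nearly all actives have a fitted effect of over 15% in size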). An outline of the steps:
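Beta-lactamase reporter under a PMP22 intronic regulatory element in stable S16 rat Schwann cells; 24 h compound exposure. 460 nm blue signal normalized between DMSO (0%) and potassium clavulanate, with 535 nm FRET tracking viability; curves classed by r2 and response.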

Assay [16] addresses Vitamin D3 receptor (Homo sapiens) (UniProt P11473). Kind of assay: qHTS assay for small molecule antagonists of vitamin D receptor signaling (AID 588541; calls by dose curve;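 note: receptor activated by calcitriol during compound treatment; series mostly up to about 77 µM; % is set by controls: 0 for no effect and ±100 for the full control effect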). An outline of the steps: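 VDR-UAS-bla HEK293T cells (2000/well, 2% charcoal-stripped FBS) were treated with titrated compounds plus 1-alpha,25-dihydroxyvitamin D3 (50 nM or 3 nM final) for 16 h at 37 C. CCF4 beta-lactamase fluorescence was read; Hill fits gave IC50.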

Chain of Vitamin D3 receptor (Homo sapiens) (P11473 whole entry, looked up): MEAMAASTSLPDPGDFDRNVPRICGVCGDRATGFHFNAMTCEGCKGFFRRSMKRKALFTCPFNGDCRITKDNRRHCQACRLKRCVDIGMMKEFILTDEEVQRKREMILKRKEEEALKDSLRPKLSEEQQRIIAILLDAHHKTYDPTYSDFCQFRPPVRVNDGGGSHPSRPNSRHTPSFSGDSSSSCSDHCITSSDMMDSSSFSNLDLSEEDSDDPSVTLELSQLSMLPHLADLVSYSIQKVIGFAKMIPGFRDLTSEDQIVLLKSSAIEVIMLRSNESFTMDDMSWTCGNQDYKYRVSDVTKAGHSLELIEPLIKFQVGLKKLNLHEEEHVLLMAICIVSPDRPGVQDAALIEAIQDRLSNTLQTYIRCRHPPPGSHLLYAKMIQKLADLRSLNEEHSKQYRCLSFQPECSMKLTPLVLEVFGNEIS
Chain of Thyroid hormone receptor beta (Homo sapiens) (P10828 whole entry, looked up): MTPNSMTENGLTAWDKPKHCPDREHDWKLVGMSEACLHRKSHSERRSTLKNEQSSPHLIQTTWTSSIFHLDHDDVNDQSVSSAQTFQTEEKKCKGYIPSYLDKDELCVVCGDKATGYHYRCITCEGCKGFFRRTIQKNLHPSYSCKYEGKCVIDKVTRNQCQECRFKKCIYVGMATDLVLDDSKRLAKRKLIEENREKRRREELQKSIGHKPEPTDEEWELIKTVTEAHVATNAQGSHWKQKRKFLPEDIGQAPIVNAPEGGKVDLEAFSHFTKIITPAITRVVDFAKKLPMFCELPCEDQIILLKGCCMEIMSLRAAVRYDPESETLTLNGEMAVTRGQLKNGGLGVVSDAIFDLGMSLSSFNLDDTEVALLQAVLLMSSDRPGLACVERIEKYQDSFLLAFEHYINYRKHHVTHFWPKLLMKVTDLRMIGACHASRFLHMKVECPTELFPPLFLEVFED
Chain of Voltage-gated inwardly rectifying potassium channel KCNH2 (Homo sapiens) (Q12809 whole entry, looked up): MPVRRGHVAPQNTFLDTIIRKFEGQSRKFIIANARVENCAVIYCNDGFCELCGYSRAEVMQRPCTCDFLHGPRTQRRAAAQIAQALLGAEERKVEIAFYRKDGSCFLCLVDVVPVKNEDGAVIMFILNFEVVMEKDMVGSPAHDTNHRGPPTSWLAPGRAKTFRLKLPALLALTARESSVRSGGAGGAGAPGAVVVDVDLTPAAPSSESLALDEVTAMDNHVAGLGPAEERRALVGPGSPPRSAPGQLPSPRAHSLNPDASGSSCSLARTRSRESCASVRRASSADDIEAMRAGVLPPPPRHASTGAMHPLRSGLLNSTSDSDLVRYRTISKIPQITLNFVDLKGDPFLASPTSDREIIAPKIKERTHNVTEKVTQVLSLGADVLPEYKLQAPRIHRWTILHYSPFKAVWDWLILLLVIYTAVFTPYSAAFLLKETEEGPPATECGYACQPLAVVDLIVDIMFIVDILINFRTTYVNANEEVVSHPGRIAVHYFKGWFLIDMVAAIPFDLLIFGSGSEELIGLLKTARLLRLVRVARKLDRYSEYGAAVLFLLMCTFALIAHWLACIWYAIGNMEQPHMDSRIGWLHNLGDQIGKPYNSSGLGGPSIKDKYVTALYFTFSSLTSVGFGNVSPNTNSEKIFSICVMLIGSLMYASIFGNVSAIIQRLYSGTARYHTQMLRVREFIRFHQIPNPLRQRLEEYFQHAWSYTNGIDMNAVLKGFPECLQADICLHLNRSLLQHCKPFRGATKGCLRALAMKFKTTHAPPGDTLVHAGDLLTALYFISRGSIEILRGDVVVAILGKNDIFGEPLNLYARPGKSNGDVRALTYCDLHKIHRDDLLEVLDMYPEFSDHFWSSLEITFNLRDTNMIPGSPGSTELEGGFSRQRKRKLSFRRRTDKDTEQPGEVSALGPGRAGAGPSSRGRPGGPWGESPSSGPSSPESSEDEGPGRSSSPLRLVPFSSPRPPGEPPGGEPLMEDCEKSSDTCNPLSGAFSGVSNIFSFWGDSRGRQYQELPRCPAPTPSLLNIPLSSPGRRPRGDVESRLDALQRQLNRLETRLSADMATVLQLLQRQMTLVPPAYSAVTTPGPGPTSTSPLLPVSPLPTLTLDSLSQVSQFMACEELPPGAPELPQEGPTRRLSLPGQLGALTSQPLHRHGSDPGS
Chain of Peroxisome proliferator-activated receptor delta (Homo sapiens) (Q03181 whole entry, looked up): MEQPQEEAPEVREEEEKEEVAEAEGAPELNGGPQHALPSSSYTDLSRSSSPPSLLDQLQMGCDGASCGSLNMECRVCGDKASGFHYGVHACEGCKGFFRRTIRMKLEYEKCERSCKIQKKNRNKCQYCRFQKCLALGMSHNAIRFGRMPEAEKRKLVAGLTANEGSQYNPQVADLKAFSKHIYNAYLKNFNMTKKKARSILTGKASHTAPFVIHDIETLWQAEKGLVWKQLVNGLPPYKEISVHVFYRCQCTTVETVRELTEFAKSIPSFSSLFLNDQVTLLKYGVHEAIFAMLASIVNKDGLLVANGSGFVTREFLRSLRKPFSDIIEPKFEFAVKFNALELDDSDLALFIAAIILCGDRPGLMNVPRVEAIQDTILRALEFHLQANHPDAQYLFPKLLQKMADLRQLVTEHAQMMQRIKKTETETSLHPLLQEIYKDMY
Chain of Luciferin 4-monooxygenase (Photinus pyralis) (P08659 whole entry, looked up): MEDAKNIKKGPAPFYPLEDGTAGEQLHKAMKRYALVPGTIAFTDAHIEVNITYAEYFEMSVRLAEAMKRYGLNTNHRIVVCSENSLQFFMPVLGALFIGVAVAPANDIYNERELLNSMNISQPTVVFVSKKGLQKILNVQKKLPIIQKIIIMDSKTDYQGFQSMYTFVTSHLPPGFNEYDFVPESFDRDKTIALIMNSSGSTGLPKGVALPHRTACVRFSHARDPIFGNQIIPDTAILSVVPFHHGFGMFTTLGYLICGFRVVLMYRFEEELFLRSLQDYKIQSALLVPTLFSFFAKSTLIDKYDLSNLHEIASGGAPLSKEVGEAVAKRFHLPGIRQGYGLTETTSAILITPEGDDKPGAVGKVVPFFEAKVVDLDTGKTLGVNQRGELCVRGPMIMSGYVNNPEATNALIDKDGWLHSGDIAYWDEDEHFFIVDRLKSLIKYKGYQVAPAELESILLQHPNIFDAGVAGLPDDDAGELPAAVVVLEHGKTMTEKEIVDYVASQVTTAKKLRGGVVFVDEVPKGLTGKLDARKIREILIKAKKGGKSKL
Chain of Retinoic acid receptor RXR-alpha (Homo sapiens) (P19793 whole entry, looked up): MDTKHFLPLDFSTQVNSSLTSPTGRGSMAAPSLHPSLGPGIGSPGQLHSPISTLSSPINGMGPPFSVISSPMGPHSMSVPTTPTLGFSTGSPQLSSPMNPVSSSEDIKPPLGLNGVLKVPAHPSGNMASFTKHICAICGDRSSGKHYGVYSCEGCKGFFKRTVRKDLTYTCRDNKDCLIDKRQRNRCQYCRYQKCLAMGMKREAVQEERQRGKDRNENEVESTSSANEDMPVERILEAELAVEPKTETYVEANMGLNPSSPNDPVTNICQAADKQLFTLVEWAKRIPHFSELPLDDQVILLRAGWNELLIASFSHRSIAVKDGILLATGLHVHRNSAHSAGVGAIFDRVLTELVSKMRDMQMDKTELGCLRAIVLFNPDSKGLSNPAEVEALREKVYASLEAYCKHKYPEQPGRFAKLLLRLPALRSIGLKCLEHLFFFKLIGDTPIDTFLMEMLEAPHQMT
Chain of Peroxisome proliferator-activated receptor gamma (Homo sapiens) (P37231 whole entry, looked up): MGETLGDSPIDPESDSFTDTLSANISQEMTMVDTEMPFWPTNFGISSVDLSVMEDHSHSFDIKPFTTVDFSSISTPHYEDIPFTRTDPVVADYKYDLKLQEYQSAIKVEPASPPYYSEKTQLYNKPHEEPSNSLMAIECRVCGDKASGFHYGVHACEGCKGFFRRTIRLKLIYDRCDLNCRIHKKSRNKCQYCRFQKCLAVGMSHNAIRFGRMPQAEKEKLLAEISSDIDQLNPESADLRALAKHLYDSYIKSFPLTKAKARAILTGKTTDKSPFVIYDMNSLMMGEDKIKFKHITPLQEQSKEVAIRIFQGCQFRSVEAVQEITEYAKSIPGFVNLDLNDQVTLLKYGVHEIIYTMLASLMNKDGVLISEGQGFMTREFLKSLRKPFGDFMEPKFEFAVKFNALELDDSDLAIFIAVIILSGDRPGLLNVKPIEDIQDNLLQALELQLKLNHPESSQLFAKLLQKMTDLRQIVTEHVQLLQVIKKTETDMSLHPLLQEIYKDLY

For `CCCCC(CC)CN1CN(CC(CC)CCCC)CC(C)(N)C1` (centres undefined), the Potency in assay [1] is 4.47 µM (active).
For `CN(C)C(=O)Nc1ccc(Cl)c(Cl)c1`, the outcome in assay [2], in [3], in [6] and in assay [7] was inactive. Also, the Potency result in assay [4], in [1], in [11], in [12] and in assay [13] was “inactive” throughout. The max response in assay [5] was -0.181%; in assay [8], 0.705%; in assay [9], 4.3% (inactive). Further, the activity change % (negative = inhibition) in [10] is -2.96% (inactive).
For `CCC1NC(=O)c2cc(S(N)(=O)=O)c(Cl)cc2N1` (centres undefined), the Potency result in assay [1] is “inactive”.
For the molecule `C#C[C@]1(O)CC[C@H]2[C@@H]3CCC4=Cc5oncc5C[C@]4(C)[C@H]3CC[C@@]21C`, the call in assay [3], in [14] and in assay [6] was inactive. Moreover, the max response in assay [5] was 27%; in assay [8], 10.7%; in assay [9] it was -13.1% (inactive). Besides, the Potency result in assay [1], in [11], in assay [12] and in assay [15] was “inactive” throughout.
For `CCCCC(CC)COC(=O)c1ccc(N(C)C)cc1` (centres undefined), the molecule was classed as inactive in assay [2], in [3], in [14], in assay [6] and in assay [7]. In addition, the Potency result in [4], in assay [16], in assay [11], in [12], in assay [13] and in [15] was “inactive” each time. Moreover, the max response is -13.5% in assay [5]; -15.4% and -7.64% in assay [8]; -1.36% (inactive) and 6.53% (inactive) in assay [9]. Moreover, the activity change % (negative = inhibition) in assay [10] is -0.537% (inactive) and 3.83% (inactive). For the same molecule, the Potency entry in assay [1] was “inactive and 28.2 µM (active)”.
For the molecule `CO[C@H]1C=CO[C@@]2(C)Oc3c(C)c(O)c4c(O)c(c(/C=N/N5CCN(C)CC5)c(O)c4c3C2=O)NC(=O)/C(C)=C\C=C[C@H](C)[C@H](O)[C@@H](C)[C@@H](O)[C@@H](C)[C@H](OC(C)=O)[C@@H]1C`, in assay [1], the Potency entry was “inactive”.
On the same count and under the same terms, then `CCO[C@@H]1O[C@H](C(COCc2ccccc2)OCc2ccccc2)[C@H](OCc2ccccc2)[C@H]1O` (some centres undefined), with “inactive”.
On to `COc1ccc(C(Cl)=C(c2ccc(OC)cc2)c2ccc(OC)cc2)cc1`, for which the outcome in assay [2], in [14], in assay [6] and in assay [7] was inactive. Also, the Potency entry in assay [16], in assay [1], in assay [11], in assay [12] and in assay [13] was “inactive” throughout. For the same molecule, the max response in assay [5] was -9.29%; in assay [8], -0.236%; in [9], -16% (inactive). In assay [10], the activity change % (negative = inhibition) was -9.92% (inactive).
Take `CCCCCCCCCCCCCC(=O)OC(C)C`: the call in assay [3], in assay [14], in [6] and in assay [7] was inactive. Also, the Potency entry in assay [4], in assay [16], in assay [1], in assay [11], in assay [12] and in assay [13] was “inactive” each time. For the same molecule, the max response in assay [5] was -13.5%; in [8] it was -10.1%; in assay [9], 7.8% (inactive).
On to `CCCCCCCCCCCCCCCCO`, for which the call in [2], in assay [3], in [14], in [6] and in assay [7] was inactive. The Potency entry in assay [4], in [16], in assay [1], in [11], in assay [12] and in [13] was “inactive” throughout. In addition, the max response in [5] was 2.95%; in [8], -10.1%; in [9], -12.7% (inactive). In addition, the activity change % (negative = inhibition) in assay [10] is 11.7% (inactive).

Values taken from PubChem BioAssay (NCATS).
